# Screening results: PubChem, The Scripps Research Institute Molecular Screening Center
# Only some compounds are listed: those with a hit (about 1.1% of all), similar ones and a draw of the others.
# HTR5A ag ctr: activates human HTR5A in OPRM1-OPRD1 agonist counter-screen. P47898. activation, % at 9.3 µM. 0.61% of 340,000 active. HTR5A agonist assay, luminescence, cell-based; in the data active = activation mostly above about 9.5%, no sharp cut-off; inactive = mostly below about 7.6%;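 note: 0% = cells with vehicle only and 100% = reference agonist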
# HTR5A inv ctr: inverse agonist of human HTR5A in OPRM1-OPRD1 counter-screen; HTR5A cell line, luminescence, inverse agonism; P47898; inhibition, % at 9.3 µM; 0.083% of 340,000 active; in the data active = inhibition mostly above about 23%, no sharp cut-off; inactive = mostly below about 18%;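 note: 0% = cells with DMSO and 100% = no-cell wells with DMSO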
# MOR-DOR ag: OPRM1-OPRD1 heterodimerization agonism. cells, luminescence. activation, % at 9.3 µM. 0.3% of 340,000 active. AID 504326; in the data active = activation above about 18%;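 note: 0% = vehicle-treated cells and 100% = reference agonist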
# MOR-DOR inv ag: inverse agonist of human OPRM1-OPRD1 heterodimerization; P35372+P41143; cell-based MOR-DOR heterodimer luminescence, inverse agonism; inhibition, % at 9.3 µM; 0.21% of 340,000 active; in the data active = inhibition above about 22%, passing the limit was not always enough;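 note: 0% = cells with DMSO and 100% = wells without cells with DMSO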
# OPRM1-D1 inv cf: OPRM1-OPRD1 heterodimer inverse agonism, confirmation; inhibition, % at 9.3 µM; shares compounds with MOR-DOR inv ag; 20% of 580 active; cells expressing OPRM1/OPRD1 heterodimer, luminescence; in the data active = inhibition above about 32%;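 note: 0% = cells with DMSO and 100% = wells lacking cells with DMSO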
# HTR5A inv ctr2: HTR5A inverse agonism, opioid heterodimer counter-screen; HTR5A-expressing cells, luminescence; 580 tested, under 10 active; shares compounds with MOR-DOR inv ag; inhibition, % at 9.3 µM; call rule not given here;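 note: 0% = cells with DMSO and 100% = no-cell wells with DMSO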
# An asterisk follows results filed as active; i = inactive; · = not tested or not shown.
SMILES,HTR5A ag ctr,HTR5A inv ctr,MOR-DOR ag,MOR-DOR inv ag,OPRM1-D1 inv cf,HTR5A inv ctr2
O=C(Cc1ccccc1)NCc1ccncc1,0.3,-16.4,-1.8,9.2,·,·
CC(C)CN(C(=O)COC(=O)Cc1c[nH]c2ccccc12)c1c(N)n(Cc2ccccc2)c(=O)[nH]c1=O,0.8,-2.3,3.2,-20.3,·,·
CC(=O)C(Sc1nn(C)c(=S)s1)C(=O)Nc1ccccc1 (stereo not given),-10.9,16.1,-15.8,72.1*,-265.9,-38.3
O=C(/C=C/c1ccccc1)C1=C(O)C(=O)N(CCO)C1c1ccccc1[N+](=O)[O-] (stereo not given),-3.7,20.2,-10.4,52.0*,-426.9,-36.6
Cc1cc(C(=O)NNC(=S)NC(C)c2ccccc2)c2ccccc2n1 (stereo not given),3.4,-12.4,-6.4,34.2*,5.5,-13.2
N#C/C(=C1/C(=O)Nc2ccc(Br)cc21)c1ccccn1,-4.2,11.5,-10.5,49.1*,i,3.9
Cc1ccc(NC(=O)Nc2sc(=S)n(C)c2C)cc1,7.7,8.1,-2.2,11.0,·,·
CCN1C(=O)C(CC(=O)Nc2ccc(F)cc2)N(Cc2ccco2)C1=S (stereo not given),-2.5,6.5,-2.8,12.7,·,·
COc1ccc(NC(=O)C(OC(=O)Cn2cnc3c2c(=O)n(C)c(=O)n3C)c2ccccc2)cc1Cl (stereo not given),0.2,-0.8,-2.6,13.6,·,·
O=C(NCCc1ccc(Cl)cc1)c1ccc(Br)s1,0.3,7.1,3.7,-12.2,·,·
COc1cccc(C(=O)NC(=S)Nc2nnn(C)n2)c1,0.8,9.3,-5.0,27.9*,-2.0,14.7
CCC(OC(=O)C(C)N1C(=O)C(=O)c2ccccc21)C(=O)Nc1ccccc1OC (stereo not given),-3.8,1.9,-7.6,48.2*,10.3,4.2
Cc1ccc(C(C)C)c(OCC(=O)NS(=O)(=O)c2ccc(Cl)cc2)c1,-0.6,3.1,-1.4,7.5,·,·
Cc1ccc(-n2c(C)cc(/C=N/NC(=O)c3ccncc3)c2C)c(C)c1,1.6,5.1,-1.2,6.6,·,·
COc1ccc(Nc2nc(N3CCN(S(=O)(=O)N(C)C)CC3)nc3ccccc23)cc1,3.8,-10.4,0.6,-3.0,·,·
O=C(O)/C=C/C(=O)N1CCN(c2ccccc2F)CC1,-1.7,15.7,-2.8,15.0,·,·
S=C1NCCc2ccccc2C1c1ccccc1Cl (stereo not given),-1.9,-27.4,-8.8,44.1*,4.9,10.1
CCc1cc2cc(C)c(C)cc2nc1SCC(=O)Nc1cc(C)on1,1.6,-4.1,-1.6,9.2,·,·
CCOC(=O)C1CCN(C(=O)/C=C/c2ccccc2)CC1,5.3,2.8,-2.9,14.6,·,·
Cc1cccc(NC(=O)NNC(=O)CCc2ccccc2)c1,0.3,-10.3,-0.4,2.3,·,·
COc1ccc(C(=O)Cc2nnc(C)s2)c(OC)c1,-6.0,18.7,-12.5,77.6*,37.0*,8.8
CCOc1ccc(NC(=O)CSc2nc3c([nH]c4ccccc43)c(=O)n2C)cc1,-5.3,15.6,-1.0,6.1,·,·
Cc1[nH]c2ccccc2c1CN1CCC(Cc2ccccc2)CC1,-0.1,14.2,2.8,-12.6,·,·
CN1C(=O)/C(=C2/C=Cc3ccccc3N2CCCS(=O)(=O)O)SC1=S,-8.2,21.1,-6.3,31.8*,-52.0,-12.1
Cc1ccc(N/N=C/c2c(O)cc(C)oc2=O)cc1,-1.1,2.4,-9.2,45.7*,43.5*,-5.7
SMILES,HTR5A ag ctr,HTR5A inv ctr,MOR-DOR ag,MOR-DOR inv ag,OPRM1-D1 inv cf,HTR5A inv ctr2
CCCCNC(=S)NNC(=O)c1cc(C2CC2)nc2ccccc12,1.0,-3.5,-2.2,11.6,·,·
Cc1cccc(NC(=S)NCc2ccco2)c1C,0.3,-0.8,-1.8,9.0,·,·
COc1cc(/C=N/Nc2ccc(F)cc2F)cc(OC)c1O,-3.5,13.0,-6.2,32.2*,-12.5,1.5
C=C1C(=O)OC2C1CCC(C)C1C=CC(=O)C12C (stereo not given),-1.7,6.8,1.1,-5.9,·,·
CC1(C)CC(=O)C2=C(C1)Nc1ccccc1NC2c1cc(Cl)ccc1O (stereo not given),1.7,-4.8,-8.1,41.5*,-427.8,-11.8
O=C(CNC(=O)c1ccc(Br)o1)OCC(=O)c1cccc([N+](=O)[O-])c1,-14.0,35.7*,-18.2,83.5*,i,-22.0
CC(NC(=O)COc1ccccc1)C(=O)OCC(=O)c1cc2ccccc2o1 (stereo not given),-7.4,23.5,-13.2,71.0*,-15.9,2.1
